Experimental data reported in article PMC11006913.
Substitutions are numbered along the chain they refer to.

Legend:
Assay in all cases: PBM; 200 nM protein, PBS
Settings in all cases: dsDNA, one strand shown
SIX6 [1] = target: T1, SIX6 (Homo sapiens, UniProt O95475 114-200, L167I)
T1 sequence: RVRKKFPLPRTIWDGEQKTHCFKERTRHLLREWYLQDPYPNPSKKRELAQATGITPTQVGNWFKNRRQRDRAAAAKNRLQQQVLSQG

SIX6 [2] = target: T2, SIX6 (Homo sapiens, UniProt O95475 114-200, L143V)
T2 sequence: T1 sequence with L30V, I54L

SIX6 [3] = target: T3, SIX6 (Homo sapiens, UniProt O95475 114-200, H141N)
T3 sequence: T1 sequence with H28N, I54L

SIX6 [4] = target: T4, SIX6 (Homo sapiens, UniProt O95475 114-200, T165P)
T4 sequence: T1 sequence with T52P, I54L

SIX6 [5] = target: T5, SIX6 (Homo sapiens, UniProt O95475 114-200, L167M)
T5 sequence: T1 sequence with I54M

SIX6 [6] = target: T6, SIX6 (Homo sapiens, UniProt O95475 114-200, L143M)
T6 sequence: T1 sequence with L30M, I54L

SIX6 [7] = target: T7, SIX6 (Homo sapiens, UniProt O95475 114-200, L143I)
T7 sequence: T1 sequence with L30I, I54L

SIX6 [8] = target: T8, SIX6 (Homo sapiens, UniProt O95475 114-200, T165G)
T8 sequence: T1 sequence with T52G, I54L

SIX6 [9] = target: T9, SIX6 (Homo sapiens, UniProt O95475 114-200, T139Q)
T9 sequence: T1 sequence with T26Q, I54L

SIX6 [10] = target: T10, SIX6 (Homo sapiens, UniProt O95475 114-200, T165A)
T10 sequence: T1 sequence with T52A, I54L

SIX6 [11] = target: T11, SIX6 (Homo sapiens, UniProt O95475 114-200, L167V)
T11 sequence: T1 sequence with I54V

SIX6 [12] = target: T12, SIX6 (Homo sapiens, UniProt O95475 114-200)
T12 sequence: T1 sequence with I54L

SIX6 [13] = target: T13, SIX6 (Homo sapiens, UniProt O95475 114-200, T165I)
T13 sequence: T1 sequence with T52I, I54L

Row | Sequence | binding signal (SIX6 [1]) | binding signal (SIX6 [2]) | binding signal (SIX6 [3]) | binding signal (SIX6 [4]) | binding signal (SIX6 [5]) | binding signal (SIX6 [6]) | binding signal (SIX6 [7]) | binding signal (SIX6 [8]) | binding signal (SIX6 [9]) | binding signal (SIX6 [10]) | binding signal (SIX6 [11]) | binding signal (SIX6 [12]) | binding signal (SIX6 [13])
1 | CGCGGCCA | 8.81 upbm affinity estimate (log intensity, higher = more binding, comparable within an allelic series) | 8.96 upbm affinity estimate (log intensity, higher = more binding, comparable within an allelic series) | 8.88 upbm affinity estimate (log intensity, higher = more binding, comparable within an allelic series) | 8.99 upbm affinity estimate (log intensity, higher = more binding, comparable within an allelic series) | 8.82 upbm affinity estimate (log intensity, higher = more binding, comparable within an allelic series) | 8.81 upbm affinity estimate (log intensity, higher = more binding, comparable within an allelic series) | 8.93 upbm affinity estimate (log intensity, higher = more binding, comparable within an allelic series) | 8.87 upbm affinity estimate (log intensity, higher = more binding, comparable within an allelic series) | 8.91 upbm affinity estimate (log intensity, higher = more binding, comparable within an allelic series) | 8.86 upbm affinity estimate (log intensity, higher = more binding, comparable within an allelic series) | 8.96 upbm affinity estimate (log intensity, higher = more binding, comparable within an allelic series) | 8.84 upbm affinity estimate (log intensity, higher = more binding, comparable within an allelic series) | 8.87 upbm affinity estimate (log intensity, higher = more binding, comparable within an allelic series)
2 | AGGGTATC | 11.2 upbm affinity estimate (log intensity, higher = more binding, comparable within an allelic series) | 10.2 upbm affinity estimate (log intensity, higher = more binding, comparable within an allelic series) | 11.2 upbm affinity estimate (log intensity, higher = more binding, comparable within an allelic series) | 9.36 upbm affinity estimate (log intensity, higher = more binding, comparable within an allelic series) | 10.7 upbm affinity estimate (log intensity, higher = more binding, comparable within an allelic series) | 11 upbm affinity estimate (log intensity, higher = more binding, comparable within an allelic series) | 10.4 upbm affinity estimate (log intensity, higher = more binding, comparable within an allelic series) | 11.4 upbm affinity estimate (log intensity, higher = more binding, comparable within an allelic series) | 11.4 upbm affinity estimate (log intensity, higher = more binding, comparable within an allelic series) | 11.1 upbm affinity estimate (log intensity, higher = more binding, comparable within an allelic series) | 10.9 upbm affinity estimate (log intensity, higher = more binding, comparable within an allelic series) | 11.1 upbm affinity estimate (log intensity, higher = more binding, comparable within an allelic series) | 11 upbm affinity estimate (log intensity, higher = more binding, comparable within an allelic series)
3 | CAGCCCCG | 8.86 upbm affinity estimate (log intensity, higher = more binding, comparable within an allelic series) | 8.79 upbm affinity estimate (log intensity, higher = more binding, comparable within an allelic series) | 8.86 upbm affinity estimate (log intensity, higher = more binding, comparable within an allelic series) | 8.88 upbm affinity estimate (log intensity, higher = more binding, comparable within an allelic series) | 8.84 upbm affinity estimate (log intensity, higher = more binding, comparable within an allelic series) | 8.78 upbm affinity estimate (log intensity, higher = more binding, comparable within an allelic series) | 8.82 upbm affinity estimate (log intensity, higher = more binding, comparable within an allelic series) | 8.82 upbm affinity estimate (log intensity, higher = more binding, comparable within an allelic series) | 8.98 upbm affinity estimate (log intensity, higher = more binding, comparable within an allelic series) | 8.8 upbm affinity estimate (log intensity, higher = more binding, comparable within an allelic series) | 8.86 upbm affinity estimate (log intensity, higher = more binding, comparable within an allelic series) | 8.8 upbm affinity estimate (log intensity, higher = more binding, comparable within an allelic series) | 8.81 upbm affinity estimate (log intensity, higher = more binding, comparable within an allelic series)
4 | GATACACC | 11.1 upbm affinity estimate (log intensity, higher = more binding, comparable within an allelic series) | 10.4 upbm affinity estimate (log intensity, higher = more binding, comparable within an allelic series) | 11.1 upbm affinity estimate (log intensity, higher = more binding, comparable within an allelic series) | 9.65 upbm affinity estimate (log intensity, higher = more binding, comparable within an allelic series) | 10.7 upbm affinity estimate (log intensity, higher = more binding, comparable within an allelic series) | 10.9 upbm affinity estimate (log intensity, higher = more binding, comparable within an allelic series) | 10.4 upbm affinity estimate (log intensity, higher = more binding, comparable within an allelic series) | 11.2 upbm affinity estimate (log intensity, higher = more binding, comparable within an allelic series) | 11.2 upbm affinity estimate (log intensity, higher = more binding, comparable within an allelic series) | 11.1 upbm affinity estimate (log intensity, higher = more binding, comparable within an allelic series) | 10.9 upbm affinity estimate (log intensity, higher = more binding, comparable within an allelic series) | 11.1 upbm affinity estimate (log intensity, higher = more binding, comparable within an allelic series) | 10.9 upbm affinity estimate (log intensity, higher = more binding, comparable within an allelic series)
5 | GGATATCA | 11.4 upbm affinity estimate (log intensity, higher = more binding, comparable within an allelic series) | 10.4 upbm affinity estimate (log intensity, higher = more binding, comparable within an allelic series) | 11.4 upbm affinity estimate (log intensity, higher = more binding, comparable within an allelic series) | 9.53 upbm affinity estimate (log intensity, higher = more binding, comparable within an allelic series) | 10.9 upbm affinity estimate (log intensity, higher = more binding, comparable within an allelic series) | 11.1 upbm affinity estimate (log intensity, higher = more binding, comparable within an allelic series) | 10.4 upbm affinity estimate (log intensity, higher = more binding, comparable within an allelic series) | 11.3 upbm affinity estimate (log intensity, higher = more binding, comparable within an allelic series) | 11.2 upbm affinity estimate (log intensity, higher = more binding, comparable within an allelic series) | 11.3 upbm affinity estimate (log intensity, higher = more binding, comparable within an allelic series) | 11.2 upbm affinity estimate (log intensity, higher = more binding, comparable within an allelic series) | 11.2 upbm affinity estimate (log intensity, higher = more binding, comparable within an allelic series) | 11.2 upbm affinity estimate (log intensity, higher = more binding, comparable within an allelic series)
6 | AGTATATC | 11 upbm affinity estimate (log intensity, higher = more binding, comparable within an allelic series) | 10.3 upbm affinity estimate (log intensity, higher = more binding, comparable within an allelic series) | 10.9 upbm affinity estimate (log intensity, higher = more binding, comparable within an allelic series) | 9.93 upbm affinity estimate (log intensity, higher = more binding, comparable within an allelic series) | 10.8 upbm affinity estimate (log intensity, higher = more binding, comparable within an allelic series) | 10.9 upbm affinity estimate (log intensity, higher = more binding, comparable within an allelic series) | 10.3 upbm affinity estimate (log intensity, higher = more binding, comparable within an allelic series) | 10.9 upbm affinity estimate (log intensity, higher = more binding, comparable within an allelic series) | 11 upbm affinity estimate (log intensity, higher = more binding, comparable within an allelic series) | 10.8 upbm affinity estimate (log intensity, higher = more binding, comparable within an allelic series) | 10.7 upbm affinity estimate (log intensity, higher = more binding, comparable within an allelic series) | 10.8 upbm affinity estimate (log intensity, higher = more binding, comparable within an allelic series) | 10.9 upbm affinity estimate (log intensity, higher = more binding, comparable within an allelic series)
